Data from PubChem BioAssay (NCATS).
Inconclusive results are not listed. Where a call stands in place of a potency, no number is given. Values without a mark were called inactive. Active and inactive are the calls of the source. Calls follow the shape of the dose curve; as a rule, active = well fitted curve in the direction sought with a large enough effect; inconclusive = small, poorly fitted or top-dose-only effect, or another doubt; inactive = no such curve, though single readings can be large; an effect the other way counts as inactive or inconclusive.

How the values were obtained:
[1] = qHTS for Inhibitors of Plasmodium falciparum (DD2) proliferation (AID 504314); also: potency is read from the fitted curve at half-maximal effect
In short: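 SYBR Green growth assay: 72 h compound exposure of infected red cells (2.5% hematocrit, 0.3% parasitemia), then lysis and overnight dye staining, fluorescence 485/535 nm. Values scaled between DMSO and 0.29 uM artemisinin controls.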

[2] = qHTS for Inhibitors of Plasmodium falciparum (GB4) proliferation (AID 504315); also: nearly all actives have a fitted effect of over 50% in size; also: potency is read from the fitted curve at half-maximal effect
In short: (§1)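 Parasite growth measured as SYBR Green DNA fluorescence (ex 485, em 535 nm) after overnight lysis following 72 h culture at 37 °C, 0.3% parasitemia, 2.5% hematocrit. Values normalized against DMSO and 0.29 uM artemisinin controls, with plate-stack correction.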

[3] = qHTS for Inhibitors of Plasmodium falciparum (7G8) proliferation (AID 504316); also: series mostly up to about 6.7 µM; nearly all actives have a fitted effect of over 65% in size
In short: as §1

[4] = qHTS for Inhibitors of Plasmodium falciparum (HB3) proliferation (AID 504318); also: nearly all actives have a fitted effect of over 60% in size
In short: as §1

[5] = qHTS for Inhibitors of Plasmodium falciparum (CP250) proliferation (AID 504320)
In short: as §1

## C=CCOC(=O)C(C(C)=O)[C@@H](NC(=O)OC)c1cccc(C(F)(F)F)c1 (some centres not stated)
[1]
  Potency: inactive
[2]
  Potency: inactive
[3]
  Potency: inactive
[4]
  Potency: inactive
[5]
  Potency: inactive

## COC(=O)C1=C(C(=O)OC)[C@@H]2Nc3ccccc3[C@@]23C[C@@H](C(=O)OC)N(S(=O)(=O)c2cccs2)C3=N1
[1]
  Potency: inactive
[2]
  Potency: inactive
[3]
  Potency: inactive
[4]
  Potency: inactive

## COC(=O)CCC(=O)OC1(C)C(=O)C2=CN(C(CO)CO)C(c3ccc(OC)cc3)=CC2=C(Br)C1=O (configuration not stated)
[1]
  Potency: inactive
[2]
  Potency: inactive
[3]
  Potency: inactive
[4]
  Potency: inactive
[5]
  Potency: inactive

## COc1cc2c(cc1OC)[C@@H]1O[C@](CCCCN3C(=O)c4ccccc4C3=O)(C2)Oc2cc(C)n(-c3ccccc3)c(=O)c21
[1]
  Potency: 1690 nM (active)
[2]
  Potency: 1350 nM (active)

## C=CCN1C=C2C(=O)C(C)(OC(=O)CCc3ccccc3)C(=O)C=C2C=C1c1ccc(C#N)cc1 (configuration not stated)
[1]
  Potency: inactive
[2]
  Potency: inactive

## COC(=O)C1=C(C(=O)OC)[C@@H]2N(C)c3ccccc3[C@@]23C[C@@H](C(=O)OC)N(S(=O)(=O)c2ccc(OC)cc2)C3=N1
[1]
  Potency: inactive
[2]
  Potency: inactive

## CCOC(=O)N1C2=NC(C(=O)OC)=C(C(=O)OC)[C@@H]3N(C)c4ccc(OC)cc4[C@]23C[C@H]1C(=O)OC
[1]
  Potency: inactive
[2]
  Potency: inactive
[3]
  Potency: inactive
[4]
  Potency: inactive
[5]
  Potency: inactive

## COC(=O)C1=C(C(=O)OC)[C@@H]2N(C)c3ccccc3[C@@]23C[C@@H](C(=O)OC)N(S(=O)(=O)c2ccc4c(c2)OCCN4C)C3=N1
[1]
  Potency: inactive

## COC(=O)CCC(=O)OC1(C)C(=O)C=C2C=C(C3CC3)N(C(CO)CO)C=C2C1=O (configuration not stated)
[1]
  Potency: inactive
[2]
  Potency: inactive
[3]
  Potency: inactive
[4]
  Potency: inactive
[5]
  Potency: inactive

## CCOC(=O)CN1C(=O)N[C@@H](CCc2ccccc2)[C@@H](C(=O)OC)[C@H]1C
[1]
  Potency: inactive
[2]
  Potency: inactive
[3]
  Potency: inactive
[4]
  Potency: inactive
[5]
  Potency: inactive

## COC(=O)CCC(=O)OC1(C)C(=O)C=C2C=C(C3CC3)N(CCN3CCOCC3)C=C2C1=O (configuration not stated)
[1]
  Potency: inactive
[2]
  Potency: inactive
[3]
  Potency: inactive
[4]
  Potency: inactive

## COC(=O)CCCC1=CC2=CC(=O)C(C)(OC(=O)c3cccs3)C(=O)C2=CN1CC1CC1 (configuration not stated)
[1]
  Potency: inactive
[2]
  Potency: inactive
[3]
  Potency: inactive
[4]
  Potency: inactive

## COC(=O)C[C@H]1c2ccccc2[C@H]2C(=C[C@@H](C)[C@H]3C(=O)N(O)C(=O)[C@H]32)N1C(=O)OC
[1]
  Potency: inactive
[2]
  Potency: inactive
[3]
  Potency: inactive
[4]
  Potency: inactive
[5]
  Potency: inactive

## CC#CCN1c2ccccc2[C@]23C[C@@H](C(=O)OC)N(C(=O)CC(C)C)C2=NC(C(=O)OC)=C(C(=O)OC)[C@H]13
[1]
  Potency: inactive
[2]
  Potency: inactive
[3]
  Potency: inactive

## COCC(=O)N1CCc2nc(COc3ccccc3)c3c(c2C1)CO[C@@H](C)C3
[1]
  Potency: inactive
[2]
  Potency: inactive
[3]
  Potency: inactive
[4]
  Potency: inactive
[5]
  Potency: inactive

## CCCCC1=CC2=CC(=O)C(C)(OC(=O)CC)C(=O)C2=CN1CCCN(CC)CC (configuration not stated)
[1]
  Potency: inactive
[2]
  Potency: inactive
[3]
  Potency: inactive
[4]
  Potency: inactive
[5]
  Potency: inactive

## CCOC(=O)CN1C(=O)N[C@@H](c2cccc(C(F)(F)F)c2)C(C(C)=O)=C1C
[1]
  Potency: inactive
[2]
  Potency: inactive
[3]
  Potency: inactive
[4]
  Potency: inactive
[5]
  Potency: inactive

## COC(=O)[C@H]1[C@@H](C)N(Cc2ccccc2)C(=O)N[C@H]1c1ccccc1
[1]
  Potency: inactive
[2]
  Potency: inactive

## COC(=O)CCC(=O)OC1(C)C(=O)C=C2C=C(C3CC3)N(C3CC3)C=C2C1=O (configuration not stated)
[1]
  Potency: inactive
[2]
  Potency: inactive

## CC(C)(C)OC(=O)NCCCC1=CC2=CC(=O)C(C)(OC(=O)c3cccs3)C(=O)C2=CO1 (configuration not stated)
[1]
  Potency: inactive
[2]
  Potency: inactive
[3]
  Potency: inactive
[4]
  Potency: inactive
[5]
  Potency: inactive

## COC(=O)C1=C(C(=O)OC)[C@@H]2N(Cc3ccccc3)c3ccccc3[C@@]23CCC(=O)N(CC2CCCCC2)C3=N1
[1]
  Potency: inactive
[2]
  Potency: inactive
[3]
  Potency: inactive
[4]
  Potency: inactive
[5]
  Potency: inactive

## COC(=O)CCC(=O)OC1(C)C(=O)C2=CN(c3ccccc3)C(c3ccc(OC)cc3)=CC2=C(Br)C1=O (configuration not stated)
[1]
  Potency: inactive
[2]
  Potency: inactive
[3]
  Potency: inactive

## C=C(C(C)=O)C(O)c1cccs1 (configuration not stated)
[1]
  Potency: inactive
[2]
  Potency: inactive
[3]
  Potency: inactive

## COC(=O)C1=C(C(=O)OC)[C@@H]2N(C)c3ccc(OC)cc3[C@@]23C[C@@H](C(=O)OC)N(S(=O)(=O)c2cccs2)C3=N1
[1]
  Potency: inactive
[2]
  Potency: inactive
[3]
  Potency: inactive

## COC(=O)CC=C[C@@H](C)[C@H](OC)c1cc(F)ccc1Br
[1]
  Potency: inactive
[2]
  Potency: inactive
[3]
  Potency: inactive
[4]
  Potency: inactive
[5]
  Potency: inactive

## CCCCc1nc2c(c3c1C[C@H](C)OC3)CN(S(=O)(=O)c1ccc(Cl)c3nonc13)CC2
[1]
  Potency: inactive
[2]
  Potency: inactive
[3]
  Potency: inactive

## COc1ccc(-c2nc3c(c4c2C[C@H](c2ccccc2)OC4)CN(S(=O)(=O)c2ccc(C#N)cc2)CC3)c(C)c1
[1]
  Potency: inactive

## Cc1cc2c(c(=O)n1-c1ccccc1)[C@H]1O[C@](c3ccsc3)(Cc3cc(C#N)ccc31)O2
[1]
  Potency: inactive
[2]
  Potency: inactive

## C#CCCOC(=O)N1C2=NC(C(=O)OC)=C(C(=O)OC)[C@@H]3N(C)c4ccc(OC)cc4[C@]23C[C@H]1C(=O)OC
[1]
  Potency: inactive
